# Assay results: paper PMC5540273 (PLoS ONE, 2017)
# Where “and” joins values, the source holds several entries; their conditions need not be identical. Identical values can stand only once. Like-named read-outs stand apart in the source and are kept apart here.
# Experiments:
# CDK4-cyclinD3 = conditions: concentration: 1 μM, replicates: in singlicate, n = 1
# CDK4 = conditions: concentration: 1 μM, replicates: in singlicate, n = 1
# CDK5 = conditions: concentration: 1 μM, replicates: in singlicate; n = 1
# CDK7 = conditions: concentration: 1 μM, replicates: in singlicate, n = 1
# CDK8 = conditions: concentration: 1 μM, replicates: in singlicate, n = 1
# CDK9 = conditions: concentration: 1 μM, replicates: in singlicate; n = 1
# CDKL1 = conditions: concentration: 1 μM, replicates: in singlicate, n = 1
# CDKL2 = conditions: concentration: 1 μM, replicates: in singlicate, n = 1
# CDKL3 = conditions: concentration: 1 μM, replicates: in singlicate; n = 1
# CDKL5 = conditions: concentration: 1 μM, replicates: in singlicate; n = 1
# 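Also: KINOMEscan kinase panel screen.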
SMILES,%Inh (CDK4-cyclinD3),%Inh (CDK4),%Inh (CDK5),%Inh (CDK7),%Inh (CDK8),%Inh (CDK9),%Inh (CDKL1),%Inh (CDKL2),%Inh (CDKL3),%Inh (CDKL5),%Inh (CDK4-cyclinD3; 1 µM),%Inh (CDK4; 1 µM),%Inh (CDK7; 1 µM),%Inh (CDK8; 1 µM),%Inh (CDKL1; 1 µM),%Inh (CDKL2; 1 µM)
COc1cc(Nc2nccc(N3CCC(NC(=O)c4cccc(NC(C)=O)c4)C3)n2)cc(OC)c1OC (stereo not drawn) [GSK1379754],0%,12%,0%,9%,33%,0%,0%,22%,0%,4%,–,–,–,–,–,–
CCc1ccnc(/C=C/c2n[nH]c3cc(Sc4ccccc4C(=O)NC)ccc23)c1,0%,0%,1%,0%,0%,10%,3%,0%,2%,12%,–,–,–,–,–,–
Cl.Nc1ncnc2occ(-c3ccc(NC(=O)Nc4cc(C(F)(F)F)ccc4F)cc3)c12 [SB-707548],11%,2%,59%,97.8%,100%,78%,7%,74%,95%,0%,–,–,–,–,–,–
COc1ccc(Nc2ncc(C#N)c(Nc3ccccc3C(N)=O)n2)cc1N1CCN(C)CC1.Cl [GSK1558669],90%,93.9%,99.7%,99.8%,0%,72%,89%,94.7%,0%,29%,–,–,–,–,–,–
Cc1ccc(C(=O)NCC(N)=O)cc1-n1c(C)cc(OCc2ccc(F)cc2F)c(Br)c1=O,0%,0%,0%,0%,8%,0%,44%,3%,9%,0%,–,–,–,–,–,–
Cc1ccc(NC(=O)c2ccnc(N3CCN(C)CC3)c2)cc1-c1ccc(C(=O)NCC2CC2)cc1 [GW775604],0%,2%,0%,0%,0%,0%,0%,0%,5%,0%,–,–,–,–,–,–
O=c1cc(N2CCOCC2)nc2n(Cc3cccc(C(F)(F)F)c3)ccn12 [GSK2297543],7%,12%,0%,0%,16%,0%,0%,20%,0%,0%,–,–,–,–,–,–
O=C(NCCNc1ccnc(Nc2ccc(F)cc2)n1)Nc1ccccc1F [GSK1379880],3%,28%,0%,0%,0%,0%,0%,15%,0%,0%,–,–,–,–,–,–
Cc1nnc(-c2ccc3ncc(-c4ccc(S(C)=O)cc4)n3c2)o1 (stereo not drawn),0%,0%,0%,0%,13%,0%,0%,4%,2%,10%,–,–,–,–,–,–
Cc1cccc(-c2nc(-c3ccc(S(C)(=O)=O)cc3)sc2-c2ccncc2)c1,19%,0%,12%,25%,9%,0%,0%,4%,0%,7%,–,–,–,–,–,–
COc1cc2c(cc1OCCN1CCN(C)CC1)ncc1c3ccc(C#N)cc3[nH]c21,0%,0%,9%,99.7%,3%,14%,32%,6%,0%,0%,–,–,–,–,–,–
NCC(NC(=O)c1cc(-c2cn[nH]c2)c(-c2ccnc3[nH]ccc23)s1)c1ccccc1.O=C(O)C(F)(F)F.O=C(O)C(F)(F)F (stereo not drawn) [GSK1325775],41%,0%,0%,93.7%,33%,64%,34%,53%,68%,48%,–,–,–,–,–,–
NS(=O)(=O)CCc1cccc(Nc2nccc(-c3c(-c4cccc(NC(=O)c5c(F)cccc5F)c4)nn4ccccc34)n2)c1 [GSK336735],0%,19%,0%,0%,0%,0%,0%,25%,0%,1%,–,–,–,–,–,–
O=c1cc(N2CCOCC2)nc2n(Cc3cccc4ccccc34)ccn12 [GSK2333389],0%,0%,0%,0%,13%,1%,0%,4%,0%,0%,–,–,–,–,–,–
Fc1ccc(-c2nn3c(OCC(F)(F)F)cccc3c2-c2ccncc2)cc1 [GW514784],0%,46%,0%,0%,57%,0%,8%,4%,0%,0%,–,–,–,–,–,–
COC(=O)Nc1nc2cc(Oc3ccc(NC(=O)Nc4cc(F)ccc4F)cc3)ccc2[nH]1.Cl [GW701424],5%,0%,0%,37%,42%,0%,0%,36%,0%,0%,–,–,–,–,–,–
CN1c2ccc(CNc3ccc(F)cc3)cc2-c2c(cnn2C)S1(=O)=O,0%,0%,0%,0%,0%,0%,9%,0%,0%,0%,–,–,–,–,–,–

SMILES,%Inh (CDK4-cyclinD3),%Inh (CDK4),%Inh (CDK5),%Inh (CDK7),%Inh (CDK8),%Inh (CDK9),%Inh (CDKL1),%Inh (CDKL2),%Inh (CDKL3),%Inh (CDKL5),%Inh (CDK4-cyclinD3; 1 µM),%Inh (CDK4; 1 µM),%Inh (CDK7; 1 µM),%Inh (CDK8; 1 µM),%Inh (CDKL1; 1 µM),%Inh (CDKL2; 1 µM)
CCCCCc1nc2c(N)ncnc2n1CCCCC [SKF-97255],0%,13%,0%,2%,8%,0%,26%,0%,16%,7%,–,–,–,–,–,–
C[C@@H](Oc1cc(-n2cnc3ccc(NC(=O)NC(C)(C)C)cc32)sc1C(N)=O)c1ccccc1Cl [GSK346294],1%,34%,0%,0%,45%,0%,14%,5%,0%,0%,–,–,–,–,–,–
CN(C1=C(c2ccccc2)C(=O)NC1=O)c1ccccc1 [SB-334860],9%,5%,6%,15%,4%,9%,6%,0%,0%,8%,–,–,–,–,–,–
Cl.Oc1cccc(Nc2ccnc3cc(-c4ccncc4)ccc23)c1 [GW494601],0%,37%,0%,10%,36%,4%,2%,2%,0%,0%,–,–,–,–,–,–
NS(=O)(=O)c1cccc(-c2ccc3nccc(-c4cccc(S(N)(=O)=O)c4)c3c2)c1 [GW867253],0%,19%,0%,4%,36%,0%,27%,16%,20%,5%,–,–,–,–,–,–
O=C(Nc1cccc(-c2nn3ncccc3c2-c2ccnc(Nc3cccc(C(F)(F)F)c3)n2)c1)c1c(F)cccc1F [GSK299495],9%,18%,0%,0%,24%,0%,0%,14%,0%,0%,–,–,–,–,–,–
COc1ccc(CNC(=O)NC2CCN(c3ccnc(Nc4ccc(OC)cc4)n3)C2)cc1 (stereo not drawn) [GSK1379727],0%,48%,0%,0%,42%,0%,4%,21%,0%,0%,–,–,–,–,–,–
CC(=O)Nc1ccc(COc2ccc(Nc3ccnc4cc(-c5ccccn5)ccc34)cc2)cc1.Cl [GW440148],0%,0%,0%,0%,8%,14%,7%,12%,0%,0%,–,–,–,–,–,–
Nc1nccc(-c2c(-c3ccc(F)cc3)ncn2C2CCN(CC(F)(F)F)CC2)n1 [SB-236560],97.9%,52%,0%,10%,70%,0%,18%,11%,0%,0%,–,–,–,–,–,–
Cc1nnc(-c2ccc3occ(-c4ccc(C(C)O)cc4)c3c2)o1 (stereo not drawn),0%,0%,1%,17%,0%,8%,52%,0%,0%,25%,–,–,–,–,–,–
Cc1cn2c(=O)cc(N3CCOCC3)nc2n1Cc1cccc(Cl)c1Cl [GSK2334006],0%,3%,2%,0%,15%,0%,0%,3%,0%,2%,–,–,–,–,–,–
CC(C)(CN)c1nc(-c2ccc(Cl)c(O)c2)c(-c2ccncc2)[nH]1.O=C(O)C(F)(F)F [SB-477794],–,–,0%,–,–,0%,–,–,0%,0%,32% and 0%,39% and 51%,0% and 14%,59% and 64%,3% and 10%,14% and 0%
CCc1nc(-c2cccc(C)c2)c(-c2ccnc(NCc3ccccc3)c2)s1,0%,0%,0%,0%,0%,1%,13%,0%,2%,0%,–,–,–,–,–,–
CSc1ccc(-c2cc3ncnc(SCC(=O)O)c3s2)cc1,0%,0%,22%,25%,0%,33%,4%,0%,0%,0%,–,–,–,–,–,–
CC(C)Oc1ccc2c(-c3ccnc(Nc4ccc(N5CCN(C)CC5)cc4)n3)cnn2n1 [GW696155],97.8%,58%,0%,99.8%,8%,21%,34%,99.6%,92%,43%,–,–,–,–,–,–
CC(C)(C)n1cnc2c(N)ncnc21 [SKF-97359],0%,0%,0%,0%,66%,0%,0%,28%,0%,0%,–,–,–,–,–,–
